Holding throughout (experiment): DAPPL (digital affinity profiling via proximity ligation, sequencing); 10 mM Tris-HCl pH 7.5, 50 mM NaCl, 1 mM DTT, 4% glycerol, room temperature, 30 min; GST-TFs on glutathione beads, 16-mer random dsDNA library, 0.1% formaldehyde crosslink after washing; high values mean tight binding
Common to all, as to conditions: protein: recombinant; tags: N-terminal GST; dsDNA, one strand shown

In experiment [1] the target is T1, FLI1 (Homo sapiens, UniProt Q01543 1-452).
T1 sequence: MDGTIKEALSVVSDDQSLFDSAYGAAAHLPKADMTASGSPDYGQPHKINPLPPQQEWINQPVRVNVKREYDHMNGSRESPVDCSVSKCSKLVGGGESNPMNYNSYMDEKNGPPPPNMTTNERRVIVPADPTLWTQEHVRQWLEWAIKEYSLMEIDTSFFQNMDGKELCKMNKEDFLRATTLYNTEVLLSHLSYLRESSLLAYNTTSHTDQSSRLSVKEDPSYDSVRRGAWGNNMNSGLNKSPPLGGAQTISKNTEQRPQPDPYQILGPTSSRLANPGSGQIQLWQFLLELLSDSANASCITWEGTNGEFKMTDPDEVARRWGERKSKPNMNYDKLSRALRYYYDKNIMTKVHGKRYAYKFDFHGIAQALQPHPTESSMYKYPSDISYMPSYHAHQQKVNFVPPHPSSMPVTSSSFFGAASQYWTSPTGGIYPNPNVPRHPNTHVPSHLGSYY
A digest of the protocol: (§1)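 Binding signal is given per hexamer as its read frequency for a factor divided by its frequency in the tag-only sample. GST-fused human transcription factors were expressed in yeast, captured on glutathione beads, barcoded with DNA and pooled with that sample, then incubated with 200 nmole of a 16-mer random double-stranded DNA library in Tris/NaCl/DTT/glycerol buffer for 30 min at room temperature. The pools were then washed, crosslinked, proximity-ligated, amplified by PCR and sequenced on an Illumina NextSeq500.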

Experiment [2] concerns the target T2, ELK1 (Homo sapiens, UniProt P19419 1-428).
T2 sequence: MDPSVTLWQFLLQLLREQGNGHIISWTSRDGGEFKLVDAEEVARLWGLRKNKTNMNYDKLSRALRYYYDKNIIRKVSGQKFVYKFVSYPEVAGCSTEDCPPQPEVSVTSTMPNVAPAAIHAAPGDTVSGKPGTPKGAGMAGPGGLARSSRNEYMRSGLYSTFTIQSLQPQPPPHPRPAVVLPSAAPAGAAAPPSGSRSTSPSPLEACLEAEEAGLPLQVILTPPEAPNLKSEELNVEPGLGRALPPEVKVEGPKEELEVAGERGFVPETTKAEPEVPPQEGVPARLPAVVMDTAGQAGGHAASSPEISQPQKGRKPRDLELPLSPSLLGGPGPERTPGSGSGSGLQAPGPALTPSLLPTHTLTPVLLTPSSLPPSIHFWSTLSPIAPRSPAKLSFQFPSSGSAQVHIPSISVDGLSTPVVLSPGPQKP
Put shortly:
as §1

In experiment [3] the target is T3, GABPA (Homo sapiens, UniProt Q06546 1-454).
T3 sequence: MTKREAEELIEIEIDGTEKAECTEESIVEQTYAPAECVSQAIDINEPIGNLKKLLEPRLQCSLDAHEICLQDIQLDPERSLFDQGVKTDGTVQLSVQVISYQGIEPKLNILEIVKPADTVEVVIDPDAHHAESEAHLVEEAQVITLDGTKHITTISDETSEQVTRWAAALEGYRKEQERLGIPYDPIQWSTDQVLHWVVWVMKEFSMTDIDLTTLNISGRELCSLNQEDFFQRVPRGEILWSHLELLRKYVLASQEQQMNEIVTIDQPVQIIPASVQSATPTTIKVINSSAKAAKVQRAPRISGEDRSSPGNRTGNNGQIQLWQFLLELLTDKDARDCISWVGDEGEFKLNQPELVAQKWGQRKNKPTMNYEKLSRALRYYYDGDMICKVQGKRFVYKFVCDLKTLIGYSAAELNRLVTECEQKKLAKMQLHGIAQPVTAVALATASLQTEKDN
Put shortly: as §1

Experiment [4] addresses T4, ERG (Homo sapiens, UniProt P11308 1-479).
T4 sequence: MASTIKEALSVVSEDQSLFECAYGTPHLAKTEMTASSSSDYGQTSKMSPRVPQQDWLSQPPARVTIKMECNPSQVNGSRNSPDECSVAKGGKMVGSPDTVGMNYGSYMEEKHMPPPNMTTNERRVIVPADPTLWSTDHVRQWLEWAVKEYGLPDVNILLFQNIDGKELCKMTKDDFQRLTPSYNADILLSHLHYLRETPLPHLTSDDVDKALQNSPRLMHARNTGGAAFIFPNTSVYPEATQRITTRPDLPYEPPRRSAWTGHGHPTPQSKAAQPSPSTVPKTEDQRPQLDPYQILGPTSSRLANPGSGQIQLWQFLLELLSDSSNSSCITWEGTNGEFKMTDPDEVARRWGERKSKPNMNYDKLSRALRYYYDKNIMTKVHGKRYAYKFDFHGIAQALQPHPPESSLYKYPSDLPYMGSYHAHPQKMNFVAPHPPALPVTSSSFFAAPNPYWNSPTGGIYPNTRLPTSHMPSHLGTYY
Put shortly:
as §1

Experiment [5] addresses ELF1 (Homo sapiens, UniProt P32519 1-619). A digest of the protocol: as §1
For experiment [6], the target named is T5, EHF (Homo sapiens, UniProt Q9NZC4 1-300).
T5 sequence: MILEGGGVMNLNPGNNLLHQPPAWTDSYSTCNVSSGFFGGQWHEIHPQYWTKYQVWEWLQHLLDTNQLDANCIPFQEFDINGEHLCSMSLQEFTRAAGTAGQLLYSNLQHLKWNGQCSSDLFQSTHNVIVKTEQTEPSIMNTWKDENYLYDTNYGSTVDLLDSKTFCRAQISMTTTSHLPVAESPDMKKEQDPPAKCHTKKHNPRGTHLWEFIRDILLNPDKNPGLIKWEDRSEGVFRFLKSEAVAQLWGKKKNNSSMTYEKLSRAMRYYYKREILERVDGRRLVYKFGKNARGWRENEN
A digest of the protocol: as §1

For experiment [7], the target named is SPI1 (Homo sapiens, UniProt P17947 1-270). A digest of the protocol:
as §1

For experiment [8], the target named is SPIB (Homo sapiens, UniProt Q01892 1-262). Put shortly: as §1
For experiment [9], the target named is T6, ELK3 (Homo sapiens, UniProt P41970 1-407).
T6 sequence: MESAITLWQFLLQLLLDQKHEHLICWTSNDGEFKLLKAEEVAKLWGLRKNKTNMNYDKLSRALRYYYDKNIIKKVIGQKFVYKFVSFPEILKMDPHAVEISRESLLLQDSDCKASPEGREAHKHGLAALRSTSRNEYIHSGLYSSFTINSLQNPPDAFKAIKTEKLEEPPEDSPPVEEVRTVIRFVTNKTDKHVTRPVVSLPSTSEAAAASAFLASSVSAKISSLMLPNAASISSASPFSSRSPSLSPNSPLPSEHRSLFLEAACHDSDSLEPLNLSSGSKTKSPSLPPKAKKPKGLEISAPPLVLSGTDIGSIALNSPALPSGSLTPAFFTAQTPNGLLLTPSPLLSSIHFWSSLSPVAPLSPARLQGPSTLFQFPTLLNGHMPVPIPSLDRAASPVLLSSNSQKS
Put shortly:
as §1

Here are results for 8 sequences from paper PMC7862700, “An all-to-all approach to the identification of sequence-specific readers for epigenetic DNA modifications on cytosine”.

Chain of ELF1 (P32519 whole entry): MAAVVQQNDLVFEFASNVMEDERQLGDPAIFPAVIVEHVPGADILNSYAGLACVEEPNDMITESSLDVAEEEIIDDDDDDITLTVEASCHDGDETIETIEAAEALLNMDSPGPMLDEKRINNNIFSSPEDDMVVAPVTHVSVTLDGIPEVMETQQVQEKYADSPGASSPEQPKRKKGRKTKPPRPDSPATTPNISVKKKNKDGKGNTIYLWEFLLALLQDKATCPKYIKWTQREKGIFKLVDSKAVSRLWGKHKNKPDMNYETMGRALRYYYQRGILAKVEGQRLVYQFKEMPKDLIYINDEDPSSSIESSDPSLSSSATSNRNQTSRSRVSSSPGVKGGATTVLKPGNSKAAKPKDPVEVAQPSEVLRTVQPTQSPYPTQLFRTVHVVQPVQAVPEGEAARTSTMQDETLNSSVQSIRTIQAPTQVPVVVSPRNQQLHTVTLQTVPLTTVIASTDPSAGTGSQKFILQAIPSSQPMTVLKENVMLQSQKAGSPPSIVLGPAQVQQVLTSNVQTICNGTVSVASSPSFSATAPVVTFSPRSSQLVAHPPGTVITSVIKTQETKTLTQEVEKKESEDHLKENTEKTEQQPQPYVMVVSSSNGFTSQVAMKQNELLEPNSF
Chain of SPIB (Q01892 whole entry): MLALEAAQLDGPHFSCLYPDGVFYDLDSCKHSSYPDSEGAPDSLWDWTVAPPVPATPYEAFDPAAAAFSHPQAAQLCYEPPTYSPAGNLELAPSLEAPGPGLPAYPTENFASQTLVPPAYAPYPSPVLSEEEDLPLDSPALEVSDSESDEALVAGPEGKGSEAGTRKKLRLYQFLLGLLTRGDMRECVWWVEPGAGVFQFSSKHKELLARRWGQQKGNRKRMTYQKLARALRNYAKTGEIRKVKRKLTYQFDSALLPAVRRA

For CTTTGC, the binding signal was 1.4 fold enrichment (6-mer frequency, TF over GST control) in experiment [1]; 1.29 fold enrichment (6-mer frequency, TF over GST control) in experiment [2]; 1.39 fold enrichment (6-mer frequency, TF over GST control) in experiment [3]; 1.46 fold enrichment (6-mer frequency, TF over GST control) in experiment [4]; 1.32 fold enrichment (6-mer frequency, TF over GST control) in [5]; 1.32 fold enrichment (6-mer frequency, TF over GST control) in [6]. Moreover, the binding signal in experiment [7] is 1.21 fold enrichment (6-mer frequency, TF over GST control); in experiment [8] it was 1.32 fold enrichment (6-mer frequency, TF over GST control); in [9] it was 1.33 fold enrichment (6-mer frequency, TF over GST control).

Turning to GGGCCT, the binding signal in experiment [1] was 1.26 fold enrichment (6-mer frequency, TF over GST control); in experiment [2] it was 1.29 fold enrichment (6-mer frequency, TF over GST control); in experiment [3] it was 1.3 fold enrichment (6-mer frequency, TF over GST control); in [4], 1.16 fold enrichment (6-mer frequency, TF over GST control); in experiment [5], 1.27 fold enrichment (6-mer frequency, TF over GST control); in experiment [6], 1.27 fold enrichment (6-mer frequency, TF over GST control). Moreover, the binding signal in experiment [7] is 1.15 fold enrichment (6-mer frequency, TF over GST control); in experiment [8] it was 1.23 fold enrichment (6-mer frequency, TF over GST control); in [9] it was 1.32 fold enrichment (6-mer frequency, TF over GST control).

In the case of AGAATT, the binding signal in experiment [1] was 1.21 fold enrichment (6-mer frequency, TF over GST control); in experiment [2], 1.15 fold enrichment (6-mer frequency, TF over GST control); in experiment [3] it was 1.11 fold enrichment (6-mer frequency, TF over GST control); in [4] it was 1.17 fold enrichment (6-mer frequency, TF over GST control); in [5] it was 1.15 fold enrichment (6-mer frequency, TF over GST control); in [6], 1.18 fold enrichment (6-mer frequency, TF over GST control). For the same sequence, the binding signal was 1.22 fold enrichment (6-mer frequency, TF over GST control) in [7]; 1.16 fold enrichment (6-mer frequency, TF over GST control) in experiment [8]; 1.28 fold enrichment (6-mer frequency, TF over GST control) in [9].

As for CCGACC, the binding signal is 1.66 fold enrichment (6-mer frequency, TF over GST control) in experiment [1]; 1.59 fold enrichment (6-mer frequency, TF over GST control) in [2]; 1.65 fold enrichment (6-mer frequency, TF over GST control) in experiment [3]; 1.55 fold enrichment (6-mer frequency, TF over GST control) in experiment [4]; 1.47 fold enrichment (6-mer frequency, TF over GST control) in [5]; 1.44 fold enrichment (6-mer frequency, TF over GST control) in experiment [6]. Besides, the binding signal was 1.42 fold enrichment (6-mer frequency, TF over GST control) in experiment [7]; 1.57 fold enrichment (6-mer frequency, TF over GST control) in experiment [8]; 1.8 fold enrichment (6-mer frequency, TF over GST control) in experiment [9].

On to TTCTCT, for which the binding signal in experiment [1] is 1.29 fold enrichment (6-mer frequency, TF over GST control); in [2] it was 1.3 fold enrichment (6-mer frequency, TF over GST control); in experiment [3], 1.27 fold enrichment (6-mer frequency, TF over GST control); in experiment [4], 1.32 fold enrichment (6-mer frequency, TF over GST control); in experiment [5], 1.33 fold enrichment (6-mer frequency, TF over GST control); in experiment [6], 1.27 fold enrichment (6-mer frequency, TF over GST control). Also, the binding signal in experiment [7] was 1.3 fold enrichment (6-mer frequency, TF over GST control); in [8] it was 1.16 fold enrichment (6-mer frequency, TF over GST control); in experiment [9], 1.29 fold enrichment (6-mer frequency, TF over GST control).

For TCCTGC, the binding signal in experiment [1] is 1.61 fold enrichment (6-mer frequency, TF over GST control); in experiment [2], 1.8 fold enrichment (6-mer frequency, TF over GST control); in experiment [3], 1.49 fold enrichment (6-mer frequency, TF over GST control); in [4], 1.68 fold enrichment (6-mer frequency, TF over GST control); in [5], 1.66 fold enrichment (6-mer frequency, TF over GST control); in experiment [6] it was 1.53 fold enrichment (6-mer frequency, TF over GST control). For the same sequence, the binding signal in experiment [7] is 1.67 fold enrichment (6-mer frequency, TF over GST control); in experiment [8], 1.81 fold enrichment (6-mer frequency, TF over GST control); in experiment [9], 1.46 fold enrichment (6-mer frequency, TF over GST control).

For CTCTTC, the binding signal in [1] is 1.62 fold enrichment (6-mer frequency, TF over GST control); in experiment [2], 1.64 fold enrichment (6-mer frequency, TF over GST control); in experiment [3], 1.66 fold enrichment (6-mer frequency, TF over GST control); in experiment [4] it was 1.71 fold enrichment (6-mer frequency, TF over GST control); in experiment [5], 1.66 fold enrichment (6-mer frequency, TF over GST control); in [6] it was 1.69 fold enrichment (6-mer frequency, TF over GST control). Also, the binding signal in experiment [7] is 1.6 fold enrichment (6-mer frequency, TF over GST control); in [8], 1.84 fold enrichment (6-mer frequency, TF over GST control); in [9] it was 1.66 fold enrichment (6-mer frequency, TF over GST control).

Consider CTACAT, for which the binding signal is 1.43 fold enrichment (6-mer frequency, TF over GST control) in [1]; 1.4 fold enrichment (6-mer frequency, TF over GST control) in experiment [2]; 1.44 fold enrichment (6-mer frequency, TF over GST control) in experiment [3]; 1.32 fold enrichment (6-mer frequency, TF over GST control) in experiment [4]; 1.38 fold enrichment (6-mer frequency, TF over GST control) in experiment [5]; 1.28 fold enrichment (6-mer frequency, TF over GST control) in experiment [6]. Besides, the binding signal in [7] was 1.38 fold enrichment (6-mer frequency, TF over GST control); in experiment [8] it was 1.5 fold enrichment (6-mer frequency, TF over GST control); in experiment [9], 1.43 fold enrichment (6-mer frequency, TF over GST control).
